These are literature values, as cited in PubChem BioAssay AID977610.

The data set can be described thus: PubChem AID 977610. The note with it: PDB protein-ligand complexes, literature Ki.

Screen size: about 3,600 compounds; about 3,600 (100%) were called active. The limit is not given here; nearly all actives have Ki up to about 18000 µM. So high a share suggests a set chosen from earlier hits. Some of the results follow.

Consider `CCCCCC[C@H]([C@H](C)O)n1cnc2c(N)ncnc21`, for which, for the setting “protein: Bos taurus Adenosine deaminase (ADA), PDB entry 2z7g”, the Ki was 0.00113 µM (active).

With `COC(=O)N[C@H](C(=O)NN(CCC[C@@]1(O)Cc2ccc(cc2)C/C=C\CNC(=O)[C@H](C(C)C)NC1=O)Cc1ccc(-c2cccnc2)cc1)C(C)(C)C`, the Ki (protein: HIV-1 protease, PDB entry 4cpt) is 0.02 µM (active).

Regarding `COC(=O)N[C@H](C(=O)NN(CCC[C@@]1(O)Cc2ccc(cc2)C/C=C\CNC(=O)[C@H](C(C)C)NC1=O)Cc1ccc(-c2ccncc2)cc1)C(C)(C)C`, the Ki (protein: HIV-1 protease, PDB entry 4cps) is 0.0054 µM (active).

For `COC(=O)N[C@H](C(=O)NN(CCC[C@@]1(O)Cc2ccc(cc2)C/C=C\CNC(=O)[C@H](C(C)C)NC1=O)Cc1ccc([C@H]2C=CCS2)cc1)C(C)(C)C`, the Ki (protein: HIV-1 protease, PDB entry 4cpx) was 0.017 µM (active).

Regarding `CC(C)c1ccc(CCC(=O)N[C@@H]2O[C@H](CO)[C@@H](O)[C@H](O)[C@H]2O)cc1`, for the setting “protein: Glycogen phosphorylase, muscle form, PDB entry 4mic”, the Ki was 4.98 µM (active).

For `Cc1ccc(C(=O)NC(=O)N[C@@H]2O[C@H](CO)[C@@H](O)[C@H](O)[C@H]2O)cc1`, the Ki (protein: Oryctolagus cuniculus Glycogen Phosphorylase, PDB entry 2qlm) is 2.3 µM (active).

With `CC(C)c1ccc(C[C@@H](C)C(=O)N[C@@H]2O[C@H](CO)[C@@H](O)[C@H](O)[C@H]2O)cc1`, the Ki (protein: Glycogen phosphorylase, muscle form, PDB entry 4mi3) is 75.3 µM (active).

`O=C(CCc1ccc(-c2ccccc2)cc1)N[C@@H]1O[C@H](CO)[C@@H](O)[C@H](O)[C@H]1O`: the Ki (protein: Glycogen phosphorylase, muscle form, PDB entry 4mhs) was 5.14 µM (active).

For `CC[B]O`, the Ki (protein: pure Acyl-homoserine lactone acylase PvdQ, PDB entry 4wks) is 2000 µM (active).

In the case of `Cc1nn(C)cc1-c1ccn[nH]1`, the Ki (protein: Catechol O-methyltransferase COMT, PDB entry 4p58) was 25 µM (active).

As to `CC(C)S[C@@H]1O[C@H](CO)[C@H](O)[C@H](O)[C@H]1O`, where the note is “protein: Putative lipoprotein BT2192, PDB entry 4oue”, the Ki was 500 µM (active).

Turning to `NCC1CCC(C(=O)N[C@@H](Cc2ccccc2)c2ncc(-c3ccc(C(N)=O)cc3)[nH]2)CC1` (stereo partly specified), the Ki (protein: Coagulation factor XI FXIa, PDB entry 4ty6) was 0.03 µM (active).

For the compound `NCC1CCC(C(=O)N[C@@H](Cc2ccccc2)c2nc(-c3ccc4c(N)n[nH]c4c3)c(Cl)[nH]2)CC1` (stereo partly specified), the Ki (protein: Coagulation factor XI FXIa, PDB entry 4ty7) is 0.0003 µM (active).

As for `N#CCC(=O)N1CCC[C@@H](n2[nH]nc3cnc4nccc4c32)C1`, for the setting “protein: Tyrosine-protein kinase JAK1, PDB entry 4i5c”, the Ki was 0.0015 µM (active).

Consider `O=C(O)C(=O)Nc1ccc(C[C@@H](c2nc3ccccc3o2)S(=O)(=O)Nc2ccc(F)cc2)cc1`, for which, under “protein: Tyrosine-protein phosphatase non-receptor type 1, PDB entry 4i8n”, the Ki is 35 µM (active).

Regarding `O=c1[nH]c(=O)n([C@@H]2O[C@H](CO)[C@@H](O)[C@H](O)[C@H]2O)cc1I`, the inhibition constant Ki (protein: Glycogen phosphorylase, muscle form, PDB entry 3t3h) was 1.94 µM (active).

For the compound `O=c1[nH]c(=O)n([C@@H]2O[C@H](CO)[C@@H](O)[C@H](O)[C@H]2O)cc1C(F)(F)F`, where the note is “protein: Glycogen phosphorylase, muscle form, PDB entry 3t3i”, the Ki was 17 µM (active).

On to `O=c1[nH]c(=O)n([C@@H]2O[C@H](CO)[C@@H](O)[C@H](O)[C@H]2O)cc1Cl`, for which the Ki (protein: Glycogen phosphorylase, muscle form, PDB entry 3t3e) is 1.02 µM (active).

On to `O=c1[nH]c(=O)n([C@@H]2O[C@H](CO)[C@@H](O)[C@H](O)[C@H]2O)cc1Br`, for which the Ki (protein: Glycogen phosphorylase, muscle form, PDB entry 3t3g) is 3.27 µM (active).

Consider `OC[C@@H]1[C@@H](O)[C@H](O)[C@@H](O)[C@@H]1NCC1CCCCC1`, for which the Ki (protein: Raucaffricine Glucosidase, PDB entry 3zj6) is 0.22 µM (active).

Take `COCCCC[C@@H](NOCCN)c1ccc(C(F)(F)F)cc1`: the Ki (protein: Transporter(delta13 mutant), PDB entry 4mm9) was 2.07 µM (active).

As to `O=[N+]([O-])c1ccccc1S[C@@H]1O[C@H](CO)[C@H](O)[C@H](O)[C@H]1O`, the Ki (protein: Putative lipoprotein BT2192, PDB entry 4ozo) is 147 µM (active).

As for `COc1cc2c(c(OC)c1)[C@@H]1[C@H]3CCC[C@@H](C(=O)N1CC2)N3C(=O)C(=O)c1cc(OC)c(OC)c(OC)c1`, the Ki (protein: Peptidyl-prolyl cis-trans isomerase FKBP5 (A19T mutation), PDB entry 4jfi) is 18.1 µM (active).

As for `COc1cc(Cc2cnc(N)nc2N)cc(/C=C/C(=O)N2NCc3ccccc3[C@H]2CC(C)C)c1OC`, under “protein: Dihydrofolate reductase, PDB entry 4elh”, the Ki is 0.0082 µM (active).

In the case of `COc1cc(Cc2cnc(N)nc2N)cc(/C=C/C(=O)N2N=Cc3ccccc3[C@@H]2C(C)C)c1OC`, for the setting “protein: Dihydrofolate reductase, PDB entry 4ele”, the Ki was 0.0132 µM (active).

As for `COc1cc(Cc2cnc(N)nc2N)cc(/C=C/C(=O)N2NCc3ccccc3[C@@H]2CC(C)C)c1OC`, under “protein: Dihydrofolate reductase, PDB entry 4elg”, the Ki was 0.0069 µM (active).

For the compound `COc1cc(Cc2cnc(N)nc2N)cc(/C=C/C(=O)N2NCc3ccccc3[C@@H]2c2ccccc2)c1OC`, where the note is “protein: Dihydrofolate reductase, PDB entry 4elb”, the Ki was 0.005 µM (active).

As to `COc1cc(Cc2cnc(N)nc2N)cc(/C=C/C(=O)N2NCc3ccccc3[C@@H]2CCC(F)(F)F)c1OC`, the Ki (protein: Dihydrofolate reductase, PDB entry 4elf) was 0.0094 µM (active).

As for `CCCCCCCCCCCCCB(O)O`, the Ki (protein: Acyl-homoserine lactone acylase PvdQ subunit beta, PDB entry 4m1j) was 0.0002 µM (active).

In the case of `Cc1cc(N)ccc1O`, the Ki (protein: PDE10A2, PDB entry 4llp) was 16 µM (active).

As for `O=C(O)c1ccccc1C(=O)NCc1c(Cl)cccc1Sc1ccc(Cl)cc1Cl`, under “protein: Dehydrosqualene synthase, PDB entry 3tfp”, the Ki is 0.34 µM (active).

What is called Ki is the dissociation constant of the complex between target and ligand, obtained from inhibition or displacement.
